Drawing on PubChem BioAssay, this text covers growth inhibition for 40 compounds.

“And” between values parts separate entries of the source, which are not always exact repeats. Identical values can stand only once. Some compounds were tested as several samples or in several runs, with calls that do not always agree. The source made the active and inactive calls.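 The calls were made as follows: active = growth inhibition above 50% at the single 2 µM test dose, taken to imply half-maximal potency below 2 µM; inactive = the rest.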

A short description of the assay: antimalarial activity against Dd2 strain (AID 2302).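 Also: 0% = DMSO untreated growth and 100% = chloroquine plus artemisinin killed control.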 As to conditions: P. falciparum Dd2 in RBCs, LDH growth readout, 72 h; at 2 µM; stronger effect = higher value.
On to `CC(=O)N/N=C/[C@H](CCc1ccccc1)NC(=O)[C@H](CC(C)C)NC(=O)c1ccc(OCCN2CCOCC2)cc1`, for which the growth inhibition was 87% (active). As for `CN1CCN(Cc2ccc(-c3cc4nccc(Nc5ccc(Oc6ccccc6)cc5)c4cc3Cl)o2)CC1`, the growth inhibition is 99% (active).

With `Cc1ccc(NCc2cccc(F)c2)cc1S(=O)(=O)N[C@@H]1CCN(C#N)C1`, the growth inhibition was 83% (active). In the case of `COc1ccc(NC(=O)N2CCN(CCCCCNC(=O)/C=C/c3ccc(C(F)(F)F)cc3)CC2)cc1Cl`, the growth inhibition was -5% (inactive). As for `NC1=NC(c2ccccc2)(c2cccc(O)c2)C(=O)N1CCCc1ccccc1` (stereo not given), the growth inhibition was 38% (inactive) and 93% (active).

`COc1c(C2CCN(CCCCNC(=O)c3noc(-c4ccc(C#N)cc4)n3)CC2)ccc2c1CCCC2`: the growth inhibition is -2% (inactive). `Cc1noc(C)c1-c1ccc2c(Nc3ccccc3C(C)(C)C)c(C(=O)NCc3ccc(OC(C)C)cc3)cnc2c1`: the growth inhibition is 98% (active).

On to `Cc1cc(=O)c(-c2ccc(Oc3cccc(C(F)(F)F)c3)cc2)c(C)[nH]1`, for which the growth inhibition was 95% (active) and 97% (active). As to `O=c1cc(NCCCNCc2cc(Cl)cc(Cl)c2OCc2ccccc2)[nH]c2ccccc12`, the growth inhibition is 50% (active). Regarding `O=C(NCCCCN1CCC(c2ccc(OC(F)(F)F)cc2)CC1)c1ccc(NC(=O)c2ccc(Cl)cc2)cc1`, the growth inhibition was 98% (active).

`Cc1cc(NCCC(=O)NCCc2ccccc2)nc(NCCc2ccc(F)cc2)n1`: the growth inhibition was 7% (inactive). Consider `O=C(/C=C/c1ccc(Cl)c(Cl)c1)NC1CCN(Cc2ccc(O)cc2)CC1`, for which the growth inhibition is 43% (inactive). As to `c1ccc(Oc2cccc(Nc3ccnc4ccccc34)c2)cc1`, the growth inhibition is 14% (inactive). Then `Cc1cccc2[nH]c(-c3ccc(-c4cccc(NC(=O)NCc5cccc(F)c5)c4)cc3)nc12`, with 5% (inactive). As to `Cc1ccc(NC(=O)NCCCCCN2CCC(c3c[nH]c4ccccc34)CC2)cc1I`, the growth inhibition is 5% (inactive). As to `COc1ccc(Cn2c(SCc3ccc(C)cc3)nc3cc(OC)c(OC)cc3c2=N)cc1Cl`, the growth inhibition is 7% (inactive).

As to `COc1ccc(NC(=O)c2cc(-c3ccc(NC(C)=O)cc3)cnc2N)cc1`, the growth inhibition was 5% (inactive).

Consider `O=C(NCCc1ccc(Cl)c(Cl)c1)c1ccc(CNC(=O)c2ccc(O)c(-c3ccc(Cl)c(Cl)c3)c2)cc1`, for which the growth inhibition was 3% (inactive).

As for `CCN(CC)C(=NCCCCCCN=C(NC(N)=NCc1cccc(Cl)c1)N(CC)CC)NC(N)=NCc1cccc(Cl)c1`, the growth inhibition was 99% (active).

`CNCCNCc1cccc(-c2ccc(-c3nc4ccc(C(F)(F)F)cc4[nH]3)cc2)c1`: the growth inhibition was 92% (active). Then `COc1ccc(-c2cccc(NC(=O)c3ccc(F)cc3)c2)cc1CNC(C)C`, with 9% (inactive); and `O=C1Nc2cccc3c2C1(CCCCN1CCC(c2cc4ccncc4[nH]2)CC1)CCC3` (stereo not given), with -2% (inactive) and -4% (inactive). As for `O=C(/C=C/c1ccc(Cl)c(Cl)c1)NCCCCCN1CCC(NC(=O)Nc2cccc(C(F)(F)F)c2)CC1`, the growth inhibition was 11% (inactive). As to `O=C(/C=C/c1ccc(Cl)c(Cl)c1)NC1CCC(CN2CCC(c3c[nH]c4ccncc34)CC2)CC1` (stereo not given), the growth inhibition was 96% (active). As to `Cc1cc(-c2ccc(O)c(CNC3CCCCC3)c2)cnc1N`, the growth inhibition is 100% (active).

As to `O=C(Nc1cccc(-c2ccc(-c3nc4ccc(F)cc4[nH]3)cc2)c1)c1cccnc1`, the growth inhibition is 92% (active). In the case of `COc1ccc2ncc(F)c(CCN3CC[C@H](NCc4cc5c(s4)CCCN5)[C@H](O)C3)c2n1`, the growth inhibition is 16% (inactive). Then `CN(C)C(=O)C(CC(=O)NCc1ccccc1Cl)N(C)C` (stereo not given) (tested in a mixture with another compound), with 2% (inactive); and `CC(C)Oc1ccc2c(c1)OC(c1ccccc1)(C(F)(F)F)NC2=O` (stereo not given), with 98% (active). With `COc1ccc2ncc(F)c(CCN3CCC(CNC(=O)C(=O)c4c[nH]c5ccccc45)CC3)c2n1`, the growth inhibition was 99% (active). For the compound `COc1ccc(C2C(C(=O)Nc3ccccc3)=C(C)Nc3c(C(=O)Nc4ccccc4)cnn32)cc1` (stereo not given), the growth inhibition was 66% (active). With `Cc1cccc2[nH]c(-c3ccc(-c4ccc(CN5CCCCC5CO)cc4)cc3)nc12` (stereo not given), the growth inhibition is 76% (active). As for `COc1cc(Cc2cnc(N)nc2N)cc(OCCCCc2nn[nH]n2)c1OC`, the growth inhibition was 0% (inactive).

Consider `CC(C)(C)NC(=O)COC(=O)c1c2c(nc3ccccc13)C(=Cc1ccc3c(c1)OCO3)CCC2`, for which the growth inhibition is 82% (active). `CN1CCC(C(=O)Nc2cccc(-c3ccc(-c4nc5ccc(C(F)(F)F)cc5[nH]4)s3)c2)CC1`: the growth inhibition is 95% (active). With `COCc1cccc(-c2cc(-c3ccc(S(C)(=O)=O)cc3)cnc2N)c1`, the growth inhibition was 88% (active). Then `NC(=O)COc1cccc2c1CCN(CCN1CCC(NC(=O)c3ccc(-c4ccc(Cl)cc4)cc3)CC1)C2`, with 6% (inactive); and `O=c1cc(NCCCNCc2ccc(Cl)c(Cl)c2)[nH]c2cc(Cl)ccc12`, with 51% (active); and `Cn1nccc1C(=O)NCCNCc1ccc(-c2ccc(-c3nc4ccc(C(F)(F)F)cc4[nH]3)cc2)cc1`, with 99% (active).

Consider `FC(F)(F)c1cccc(C=NNc2nc3ccccc3[nH]2)c1`, for which the growth inhibition was 99% (active).
